MsrA inhibitor: bovine MsrA enzyme inhibitors, primary screen, biochemical, absorbance, HTS. AID 651718, 2012. 0.75% of 360,000 active. Methionine sulfoxide reductase A (Bos taurus). inhibition, % at 15.5 µM. purified bovine MsrA, absorbance read-out; in the data active = inhibition above about 4.5%
SMARCA2 act: SMARCA2 (BRM) function activators, primary screen, cell-based, luminescence, high throughput | AID 652017, 2013 | 1% of 370,000 active | activation, % at 9.1 µM | MG213 cells, MMTV-luciferase reporter, dexamethasone, overnight; in the data active = activation above about 7.8%
MsrA act: bovine MsrA enzyme activators, primary screen, biochemical, absorbance, HTS | Methionine sulfoxide reductase A (Bos taurus) | purified bovine MsrA, absorbance read-out | activation, % at 10.6 µM | 0.3% of 360,000 active | AID 602163, 2012; in the data active = activation above about 7.5%
proKLK7 act: proKLK7 zymogen activators, primary screen, biochemical, fluorescence intensity. activation, % at 7 µM. AID 652039, 2013. Kallikrein-7 (Homo sapiens), P49862. 0.9% of 370,000 active. purified proKLK7, EDANS-DABCYL substrate fluorescence; 100% is mature enzyme control, 0% vehicle;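 active = activation above the mean of all tested compounds plus 3 SD, computed per campaign excluding outliers beyond control limits, cut at about 13% in these data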
Target sequence (P49862 whole entry, looked up): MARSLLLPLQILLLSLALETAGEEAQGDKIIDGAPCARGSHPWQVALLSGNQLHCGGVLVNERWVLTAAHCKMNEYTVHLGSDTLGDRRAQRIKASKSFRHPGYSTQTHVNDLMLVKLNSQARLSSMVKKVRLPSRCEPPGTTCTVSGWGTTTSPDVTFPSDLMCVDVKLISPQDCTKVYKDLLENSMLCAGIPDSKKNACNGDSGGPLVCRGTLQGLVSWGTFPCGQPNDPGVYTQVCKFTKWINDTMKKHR
Large screens that a line does not name were inactive. Shown are actives, neighbours in structure and some others; about 2.8% of the full set was active somewhere.

COc1ccc(CNCC#Cc2cccnc2)c(OC)c1	none (no result: MsrA inhibitor, MsrA act)
c1ccc(-c2cn3ccccc3n2)cc1	SMARCA2 act 7.9
O=C(O)c1cccc(-n2sc3ccccc3c2=O)c1	MsrA act 17
COc1ccc(C=C2OC(=O)C(C(C)=O)=C2O)cc1	MsrA inhibitor 9.1
CCc1ccc(C(=O)CN2C(=O)NC3(CCCCCC3)C2=O)cc1	SMARCA2 act 7.9
Cn1c(-c2ccncc2)nc2ccccc21	none
CC1CC(=Cc2ccc(N)cc2)C(=O)O1 (configuration not stated)	none
COc1cc2c(cc1NC(=O)CN(C)Cc1ccc(OC)c(OC)c1)oc1ccccc12	MsrA inhibitor 4.6
CCN(c1ccc(OC)cc1)S(=O)(=O)c1nnc(NC(=O)c2ccco2)s1	MsrA inhibitor 4.6
Cc1c(C(=O)O)cccc1-n1c(C)cc(/C=N/NC(=O)c2cc3ccccc3o2)c1C	MsrA inhibitor 4.6
COC(=O)c1sc(=S)n(-c2cc(F)ccc2F)c1N	MsrA inhibitor 4.6
CN(CC(=O)NCCc1ccc(F)cc1)Cc1cccs1	SMARCA2 act 7.8
NC(=O)COc1c(-c2ccco2)oc2ccccc2c1=O	MsrA inhibitor 4.6
COc1ccccc1C(NC(=O)C1CCN(CCOc2ccc(Cl)cc2Cl)CC1)c1ccccn1 (configuration not stated)	none
O=C1N/C(=N\N=C\c2ccco2)SC1Cc1ccccc1[N+](=O)[O-] (configuration not stated)	MsrA inhibitor 4.6
COc1ccccc1C(=O)Nc1nnc(SCC(=O)Nc2ccc3c(c2)oc2ccccc23)s1	SMARCA2 act 13
CC(=O)Nc1ccc2c(c1)[nH]c(=O)c1ccccc12	none
Cc1nn(CCC#N)c(NC(=O)c2ccc(Cl)cc2Cl)c1P(=O)(Nc1ccc([N+](=O)[O-])cc1)N1CCOCC1 (configuration not stated)	MsrA inhibitor 4.7
O=C(c1ccccc1NS(=O)(=O)c1ccc([N+](=O)[O-])cc1[N+](=O)[O-])N1O[C@@H]2C=C[C@H]1C2	MsrA inhibitor 7.2
COc1ccc(C(=O)c2ccc(N3CCOCC3)c([N+](=O)[O-])c2)cc1	MsrA inhibitor 4.6
CN1CCN(C/C(=C2/N=C(c3ccccc3)OC2=O)N(C)C)CC1	MsrA inhibitor 4.6
CC(=O)OCC(O)C1(O)CCC2C3CCC4=CC(=O)CCC4(C)C3C(O)CC21C (configuration not stated)	none
COc1ccc(N(CC(C)C)S(=O)(=O)c2nnc(NC(=O)c3ccco3)s2)cc1	MsrA inhibitor 5.3
O=C(CSc1cccc[n+]1[O-])Nc1cc([N+](=O)[O-])ccc1Cl	none
COC(=O)c1ccc(COC(=O)CSCC(=O)Nc2ccc(C)cc2C)cc1	none
CCN1CCN(CC(O)COC(C)C)CC1 (configuration not stated)	MsrA act 15
COc1cc(OC)nc(C(NC(=O)C2CCN(Cc3ccc(N(C)C)cc3)CC2)c2ccc(F)cc2)n1 (configuration not stated)	none
Cc1ccc(/C=N/NC(=O)c2ccc(OC3CCCC3)cc2)o1	MsrA inhibitor 4.6
CC(C)CCN1C(=O)c2ccc(C(=O)NCc3ccccn3)cc2C1=O	none
COc1cc(/C=C/C(=O)Nc2ccc3nc4n(c(=O)c3c2)CCCC4)cc(OC)c1OC	MsrA inhibitor 4.6
CCNC(=O)N1CCN(c2ccc(N3CCN(C(=O)NCC)[C@H](C)C3)c(C)c2)[C@@H](C)C1	none (no result: MsrA act)
O=S1(=O)N[C@@H](Cc2ccccc2)COc2cccc(NCCO)c21	none (no result: MsrA act)
CC(C)[C@H](NC(=O)C1CC1)C(=O)N1CCC[C@H]1C(=O)NCCc1ccccc1Cl	none (no result: MsrA act)
CCn1cnc2c([N+](=O)[O-])c(NS(=O)(=O)c3ccc(C)cc3)ccc21	MsrA act 12
COc1cc(-c2c(C#N)c(N)nc3c2CCCC3)ccc1O	none
O=c1c(-c2n[nH]c(=S)o2)cccn1Cc1ccccc1	MsrA inhibitor 4.6
O=c1[nH]c(CSc2ccccn2)nc2c1oc1ccccc12	SMARCA2 act 7.8
CCOC(=O)c1cccc(NC(=O)CN(C)S(=O)(=O)c2ccc(C)c(C)c2)c1	none (no result: MsrA inhibitor, MsrA act)
O=C(N/N=C/C=C\c1ccco1)c1ccccn1	none
OC(c1ccc(Cl)cc1)c1ncc(-c2ccccc2Cl)[nH]1 (configuration not stated)	none
CC(=O)Nc1ccc(-c2cn3c(n2)SCC3)cc1	none
CN(NC1OC(=O)c2ccccc21)c1ccc(Cl)cc1[N+](=O)[O-] (configuration not stated)	none
CCOC(=O)c1cc(-c2ccc(/C=N\n3cnnc3)o2)ccc1Cl	MsrA inhibitor 5.6
Cc1ccc(S(=O)(=O)NCCC2(C(C)C)CCOC(C)(C)C2)cc1 (configuration not stated)	none
Cc1ccccc1-c1ccc2c(c1)[C@@H]1C[C@H]3[C@@H](CN1CC2)[C@H](C)OC(C1CCCCC1)N3C (some centres not stated)	none (no result: MsrA act)
O=C(CSc1nnc(Cc2ccsc2)o1)c1ccccc1	SMARCA2 act 7.8
CN(C)C(CNS(=O)(=O)c1cc([N+](=O)[O-])ccc1Cl)c1ccco1 (configuration not stated)	SMARCA2 act 7.8
Cn1nc(-c2ccccn2)nc2c(=O)n(C)c(=O)nc1-2	MsrA act 59
CCCCn1cnc2sc(-c3ccccc3)cc2c1=O	SMARCA2 act 7.8
COc1ccc2oc(=O)c(C(=O)Oc3ccc(NC(C)=O)cc3)cc2c1	proKLK7 act 215
O=[N+]([O-])c1cc(/C=N/O)ccc1N1CCCC1	none
CN1C(=C2C(=O)OC(C)(C)OC2=O)Sc2ccccc21	MsrA inhibitor 4.8
O=C(CNC(=O)c1ccccc1Cl)c1ccccc1	none
Cc1ccc(NC(=O)/C=C/C(=O)O)c([N+](=O)[O-])c1	SMARCA2 act 7.8
CCN(CC)c1ccc(/C=N/n2c(=S)[nH]nc(C)c2=O)cc1	MsrA inhibitor 4.7
Cc1c(N=Cc2nc3ccccc3n2C)c(=O)n(-c2ccccc2)n1C	MsrA inhibitor 5.1
Oc1oc(-c2ccccc2)nc1C=Nc1cccc2ccccc12	none
Cc1onc(-c2ccccc2Cl)c1C(=O)NC(=S)NCCc1ccccc1	SMARCA2 act 8.6
CC1(C(=O)O)CCCN1C(=O)c1cccc(C(F)(F)F)c1 (configuration not stated)	none
CC(=Nc1cccc(C)c1)c1sc2ccccc2c1O	SMARCA2 act 7.9
O=C(CSc1oc(-c2ccccc2)nc1S(=O)(=O)c1ccc(F)cc1)NCC1CCCO1 (configuration not stated)	none
Nc1nc(Nc2ccccc2)nc(NCc2ccco2)c1[N+](=O)[O-]	none
CCNC(=O)N(C(=O)NCC)n1c(C)nnc1C	proKLK7 act 16
COc1cc2c(cc1OC)-c1cc(Nc3ccc(C(=O)O)cc3)nc(=O)n1CC2	none
CC(=O)Nc1ccc(Nc2cc(C)nc3c(-c4ccc(Cl)cc4)c(C)nn23)cc1	SMARCA2 act 7.9
COc1ccc(OC)c(NC(=O)c2ccccc2N(Cc2ccccc2)C(=O)C(C)Cl)c1 (configuration not stated)	none (no result: MsrA inhibitor, MsrA act)

Compound activity (PubChem)
